Among the data in the supplement of paper PMC6518042 are DuctApe activity index values, retold here.

For the first assay, the system named is Pectobacterium parmentieri SCC3193. The assay can be described thus: DuctApe activity index (growth/respiration on compound as sole nutrient source, blank-subtracted) (activity index (0-3)); higher = stronger utilization of the compound, active = 3 or more. The conditions noted are these: nutrient role (plate category): carbon. As to the method:
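Biolog Phenotype Microarray plates PM1, PM2A (carbon), PM3 (nitrogen) and PM4 (phosphorus/sulfur) inoculated with P. parmentieri SCC3193 in M9-C minimal salts medium with Biolog dye A, and read in the OmniLog for 46 h. Each well was tested in triplicate and the experiment was run twice. DuctApe computed a blank-subtracted activity index (AV, 0-3) from the mean curves; growth is positive at AV >= 3 and negative at AV <= 2.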
Regarding `O=C(O)CC(CC(=O)O)C(=O)O` [Tricarballylic acid], the DuctApe activity index is 0 (inactive).
The same measure, in the same setting: with `OCC1(O)OC[C@H](O)[C@@H](O)[C@@H]1O` (stereo partly drawn) [L-Sorbose] the figure was 0 (inactive); with `N[C@@H](CCO)C(=O)O` [L-Homoserine], 0 (inactive).
The same measure, in the same setting: with `O=C(CO)[C@@H](O)[C@H](O)[C@@H](O)C(=O)O` [5-Keto-D-Gluconic acid] the figure was 0 (inactive).
As to `OC[C@H]1O[C@@H]2O[C@H]3[C@H](O)[C@@H](O)[C@@H](O[C@H]4[C@H](O)[C@@H](O)[C@@H](O[C@H]5[C@H](O)[C@@H](O)[C@@H](O[C@H]6[C@H](O)[C@@H](O)[C@@H](O[C@H]7[C@H](O)[C@@H](O)[C@@H](O[C@H]8[C@H](O)[C@@H](O)[C@@H](O[C@H]9[C@H](O)[C@@H](O)[C@@H](O[C@H]1[C@H](O)[C@H]2O)O[C@@H]9CO)O[C@@H]8CO)O[C@@H]7CO)O[C@@H]6CO)O[C@@H]5CO)O[C@@H]4CO)O[C@@H]3CO` [g-Cyclodextrin], the DuctApe activity index is 0 (inactive).
On the same count and under the same terms, in the case of `NCC(=O)N[C@@H](CCC(=O)O)C(=O)O` it was 0 (inactive); in that of `OC[C@H]1OC(O)[C@H](O)[C@@H](O)[C@@H]1O` (stereo partly drawn) [a-D-Glucose], 3 (active).
Same read-out and setting: in the case of `OC[C@@]12OC[C@@H](O1)[C@@H](O)[C@@H](O)[C@@H]2O` [Sedoheptulosan] it was 0 (inactive); in that of `O=C(O)[C@H](O)[C@@H](O)[C@H](O)[C@H](O)CO` [D-Gluconic acid], 3 (active).
Still for that read-out and setting: with `NCCC[C@H](N)C(=O)O` [L-Ornithine] the figure was 0 (inactive).
Turning to `CC(C)[C@H](N)C(=O)O` [L-Valine], the DuctApe activity index was 0 (inactive).
As to `OC[C@@H](O)[C@H](O)[C@H](O)[C@@H](O)CO` [Dulcitol], the DuctApe activity index is 0 (inactive).
Same read-out and setting: in the case of `N[C@@H](CCC(=O)O)C(=O)O` [L-Glutamic acid] it was 2 (inactive); in that of `C[C@H](N)C(=O)O` [L-Alanine], 0 (inactive); in that of `NC(=O)C[C@H](N)C(=O)O` [L-Asparagine], 3 (active).
The same measure, in the same setting: with `CC(=O)CC(=O)O` [Acetoacetic acid] the figure was 0 (inactive); with `O=P(O)(O)OC[C@H](O)CO` (racemic) [DL-a-Glycerol Phosphate], 3 (active).

Staying with this assay, now noted: nutrient role (plate category): nitrogen.
Turning to `O=C(O)CC[C@@H](C(=O)O)N1C(=O)c2ccccc2C1=O` [N-Phthaloyl-L-Glutamic acid], the DuctApe activity index was 0 (inactive).
Same read-out and setting: with `NCCCCCC(=O)O` [e-Amino-N-Caproic acid] the figure was 0 (inactive).
Same read-out and setting: in the case of `N[C@@H](CCO)C(=O)O` [L-Homoserine] it was 0 (inactive); in that of `NCC(=O)N[C@@H](CCC(=O)O)C(=O)O`, 1 (inactive); in that of `O=C1NC(=O)C(=O)N1` [Parabanic acid], 0 (inactive).
The same measure, in the same setting: with `C[C@H](N)C(=O)N[C@@H](CCC(=O)O)C(=O)O` the figure was 1 (inactive); with `NCCC[C@H](N)C(=O)O` [L-Ornithine], 0 (inactive).
Take `CC(C)[C@H](N)C(=O)O` [L-Valine]: the DuctApe activity index is 0 (inactive).
Same read-out and setting: in the case of `N[C@@H](CCC(=O)O)C(=O)O` [L-Glutamic acid] it was 1 (inactive); in that of `Oc1nc(O)c2nc(O)[nH]c2n1` [Uric acid], 0 (inactive).
Still for that read-out and setting: in the case of `C[C@H](N)C(=O)O` [L-Alanine] it was 0 (inactive).
On to `NC(=O)C[C@H](N)C(=O)O` [L-Asparagine], for which the DuctApe activity index is 2 (inactive).

Still in this assay, the particulars now being: nutrient role (plate category): phosphate & sulphur.
As to `NC(=O)OP(=O)(O)O` [Carbamyl Phosphate], the DuctApe activity index was 1 (inactive).
For the compound `O=P(O)(O)O[C@H]1[C@H](OP(=O)(O)O)[C@@H](OP(=O)(O)O)[C@H](OP(=O)(O)O)[C@@H](OP(=O)(O)O)[C@H]1OP(=O)(O)O` [Inositol Hexaphosphate], the DuctApe activity index was 0 (inactive).
For the compound `C=C(OP(=O)(O)O)C(=O)O` [Phosphoenol Pyruvate], the DuctApe activity index was 2 (inactive).
Same read-out and setting: in the case of `CSCC[C@@H](N)C(=O)O` [D-Methionine] it was 2 (inactive); in that of `Nc1nc2c(ncn2[C@@H]2O[C@H](COP(=O)(O)O)[C@@H](O)[C@H]2O)c(=O)[nH]1` [Guanosine 5`-Monophosphate], 1 (inactive); in that of `O=P(O)(O)OP(=O)(O)O` [Pyrophosphate], 1 (inactive).
The same measure, in the same setting: in the case of `Nc1ncnc2c1ncn2[C@@H]1O[C@H](CO)[C@@H](OP(=O)(O)O)[C@H]1O` [Adenosine 3`-Monophosphate] it was 2 (inactive); in that of `Nc1nc2c(ncn2[C@@H]2O[C@H](CO)[C@@H](OP(=O)(O)O)[C@H]2O)c(=O)[nH]1` [Guanosine 3`-Monophosphate], 2 (inactive); in that of `O=P(O)(O)OC[C@H]1OC(O)C[C@@H](O)[C@@H]1O` (stereo partly drawn) [2-Deoxy-D-Glucose 6-Phosphate], 1 (inactive).
On to `Nc1ncnc2c1ncn2[C@@H]1O[C@@H]2COP(=O)(O)O[C@H]2[C@H]1O` [Adenosine 3`,5`-Cyclic Monophosphate], for which the DuctApe activity index is 0 (inactive).
Same read-out and setting: with `N[C@@H](CS(=O)(=O)O)C(=O)O` [L-Cysteic acid] the figure was 1 (inactive); with `O=P(O)(O)OC[C@H](O)CO` (racemic) [DL-a-Glycerol Phosphate], 1 (inactive).
